Source: the supplement of paper PMC3334620
Whole data set: some 33,000 sequences, median “E-score (-0.5 to 0.5)” near -0.053, cut for the highest 2% near 0.37. The full list was thinned out, with the highest values kept by preference.

What follows are sequences tested against Hap1 (UniProt P0CE41) (assay: PBM E-score (8-mer binding enrichment) (E-score (-0.5 to 0.5)); higher = stronger / more preferred TF binding). Conditions: protein concentration: 200 nM; construct: GST-DNA-binding domain.
Description: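 Universal 'all 10-mer' protein binding microarrays (Agilent AMADID 015681) probed with GST-tagged S. cerevisiae TFs (full-length or DBD) made by in vitro transcription/translation (PURExpress), about 100-200 nM. Bound TF was detected with fluorescent anti-GST. Each ungapped 8-mer (which stands for itself and its reverse complement) is scored by the PBM enrichment score (E-score), a modified Wilcoxon-Mann-Whitney statistic from -0.5 to +0.5, computed with the Universal PBM Analysis Suite. Scale: above 0.35 generally sequence-specific binding.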

UniProt P0CE41, sequence (P0CE41 whole entry, the tested form may be a part): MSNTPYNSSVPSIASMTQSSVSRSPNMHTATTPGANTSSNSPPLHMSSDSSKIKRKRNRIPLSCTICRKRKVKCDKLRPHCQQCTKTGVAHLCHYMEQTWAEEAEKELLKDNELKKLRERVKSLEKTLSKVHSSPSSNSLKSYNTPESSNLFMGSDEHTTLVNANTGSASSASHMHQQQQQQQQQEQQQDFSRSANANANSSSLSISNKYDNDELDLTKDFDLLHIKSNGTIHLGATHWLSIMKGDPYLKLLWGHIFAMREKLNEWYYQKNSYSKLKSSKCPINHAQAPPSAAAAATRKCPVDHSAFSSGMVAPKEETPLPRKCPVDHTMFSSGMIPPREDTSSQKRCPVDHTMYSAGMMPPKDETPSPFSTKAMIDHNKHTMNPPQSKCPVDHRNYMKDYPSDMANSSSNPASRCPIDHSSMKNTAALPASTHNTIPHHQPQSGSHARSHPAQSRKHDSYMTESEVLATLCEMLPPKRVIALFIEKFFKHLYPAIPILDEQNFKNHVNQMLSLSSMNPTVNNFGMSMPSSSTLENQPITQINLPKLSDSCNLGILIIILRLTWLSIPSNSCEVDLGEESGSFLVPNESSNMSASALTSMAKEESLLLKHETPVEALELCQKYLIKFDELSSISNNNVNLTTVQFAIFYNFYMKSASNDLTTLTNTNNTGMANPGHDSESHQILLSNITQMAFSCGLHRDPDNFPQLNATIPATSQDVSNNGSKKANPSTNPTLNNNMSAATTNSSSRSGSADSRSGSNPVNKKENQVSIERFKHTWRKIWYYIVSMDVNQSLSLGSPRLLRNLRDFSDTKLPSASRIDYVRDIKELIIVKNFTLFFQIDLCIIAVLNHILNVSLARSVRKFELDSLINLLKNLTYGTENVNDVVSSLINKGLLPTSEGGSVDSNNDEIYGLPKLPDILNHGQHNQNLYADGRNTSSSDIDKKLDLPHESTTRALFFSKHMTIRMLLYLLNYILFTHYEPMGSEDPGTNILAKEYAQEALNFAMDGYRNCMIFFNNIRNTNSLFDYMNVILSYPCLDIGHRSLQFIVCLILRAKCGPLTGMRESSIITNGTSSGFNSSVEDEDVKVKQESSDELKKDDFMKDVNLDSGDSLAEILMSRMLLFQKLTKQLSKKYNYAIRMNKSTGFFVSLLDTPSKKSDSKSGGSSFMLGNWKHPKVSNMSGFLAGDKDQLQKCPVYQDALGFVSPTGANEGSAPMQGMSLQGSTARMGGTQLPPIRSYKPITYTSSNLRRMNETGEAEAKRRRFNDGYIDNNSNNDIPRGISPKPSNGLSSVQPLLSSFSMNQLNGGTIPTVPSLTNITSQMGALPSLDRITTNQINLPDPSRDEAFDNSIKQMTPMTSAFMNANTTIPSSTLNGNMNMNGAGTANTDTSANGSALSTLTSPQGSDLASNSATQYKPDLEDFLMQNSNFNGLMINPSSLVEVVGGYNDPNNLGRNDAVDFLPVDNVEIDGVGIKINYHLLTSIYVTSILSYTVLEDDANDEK

First: GAACCGGA
Second: AAACCGGA
The “PBM E-score” value of the first is higher: 0.382 for the first, 0.328 for the second.

Compared with GAACCGTA, CCACTGCG is lower in “PBM E-score” value: 0.0759 for the first, -0.0793 for the second.

Compared with CGGGTGAG, GTTCCCTA is lower in “PBM E-score” value: 0.201 for the first, -0.0618 for the second.

First: GAAACGTA
Second: AGCTCCGC
The “PBM E-score” value of the first is lower: -0.151 for the first, 0.306 for the second.

Going from CGCTCCGA to AGCTCCGA, the “PBM E-score” value rises from 0.324 to 0.411.

Going from AGCTCCCG to GGCTCCGA, the “PBM E-score” value rises from 0.0669 to 0.221.

Compared with AGCTCCGG, GCCGCACA is lower in “PBM E-score” value: 0.43 for the first, -0.0419 for the second.

First: AATTACCC
Second: ATTTACCA
The “PBM E-score” value of the first is higher: 0.0864 for the first, 0.0182 for the second.

First: AATTACCG
Second: ATTTACCC
The “PBM E-score” value of the first is higher: 0.374 for the first, 0.0884 for the second.

First: CATTACCG
Second: ATTTACCG
The “PBM E-score” value of the first is lower: 0.198 for the first, 0.376 for the second.

Going from GCGAGCAC to GTCGAAAA, the “PBM E-score” value rises from -0.187 to -0.0295.

Compared with CCCCCCCC, ACGCACCT is higher in “PBM E-score” value: -0.27 for the first, -0.185 for the second.

Compared with ACCGGCCA, ACCGGCCT is lower in “PBM E-score” value: 0.284 for the first, 0.181 for the second.

Compared with CCCGGCCA, ACCGGCCC is higher in “PBM E-score” value: 0.291 for the first, 0.329 for the second.

Going from CCCGGCCC to CCCGGCCG, the “PBM E-score” value rises from 0.341 to 0.405.

First: ACCGGCCG
Second: GCCGGCCC
The “PBM E-score” value of the first is higher: 0.439 for the first, 0.372 for the second.

Compared with GCCGGCCA, AACTCTGG is lower in “PBM E-score” value: 0.284 for the first, -0.202 for the second.

First: ACGCAAAG
Second: ACTGCGTG
The “PBM E-score” value of the first is higher: -0.0974 for the first, -0.275 for the second.

Going from CTCGTAGC to TAATTAGA, the “PBM E-score” value rises from -0.117 to 0.0224.

Going from CAGGCCGG to AAGGCCGG, the “PBM E-score” value rises from 0.166 to 0.408.

Compared with AAGGCCGA, AAGGCCCG is lower in “PBM E-score” value: 0.435 for the first, 0.196 for the second.

Compared with AAGGCCGC, AAGGCCGT is higher in “PBM E-score” value: 0.135 for the first, 0.212 for the second.

Going from CGAGATGC to GGTACCAA, the “PBM E-score” value rises from -0.0846 to 0.0294.

Compared with AAGTTAGG, CCTTGAAC is lower in “PBM E-score” value: -0.0844 for the first, -0.1 for the second.

First: AACCGAGT
Second: TACCGAGA
The “PBM E-score” value of the first is lower: 0.157 for the first, 0.209 for the second.

Going from AACCGAGC to GACCGAGC, the “PBM E-score” value rises from 0.371 to 0.375.

Compared with GACCGACC, CACCGAGA is lower in “PBM E-score” value: 0.266 for the first, 0.259 for the second.

Going from AACCGAGG to GACCGAGA, the “PBM E-score” value rises from 0.148 to 0.382.

Going from CACCGAGC to GCTACGCC, the “PBM E-score” value falls from 0.297 to -0.0393.

Compared with CATCCGCC, CCTAGTTC is lower in “PBM E-score” value: 0.244 for the first, -0.00076 for the second.

Going from AGTATGCC to AAAGGCAT, the “PBM E-score” value falls from 0.0174 to -0.125.

First: AACTGAAT
Second: CTAACTCC
The “PBM E-score” value of the first is lower: -0.215 for the first, 0.403 for the second.

First: ATAACTCC
Second: ATAACTCA
The “PBM E-score” value of the first is higher: 0.4 for the first, -0.0521 for the second.

Compared with CTAACTCA, CTAACTGC is higher in “PBM E-score” value: -0.177 for the first, -0.0433 for the second.

Going from ATAACTCG to AAAAGGAA, the “PBM E-score” value falls from 0.205 to 0.0913.

Going from ACGGGTAT to AACGATAG, the “PBM E-score” value rises from 0.0846 to 0.118.

Compared with CGCGATAC, CCCGATCC is higher in “PBM E-score” value: 0.17 for the first, 0.31 for the second.

Compared with CACGATAG, CCCGATAG is higher in “PBM E-score” value: -0.138 for the first, 0.414 for the second.

Going from ACCGATAG to ACCGATAA, the “PBM E-score” value rises from 0.373 to 0.443.

Compared with CGCGATAG, CCCGATAC is higher in “PBM E-score” value: 0.2 for the first, 0.432 for the second.

Compared with ACCGATTA, AGCGATAG is lower in “PBM E-score” value: 0.335 for the first, 0.119 for the second.

Compared with AGCGATAA, CATCGAGG is lower in “PBM E-score” value: 0.284 for the first, -0.23 for the second.

Compared with CTCAGGAA, AACCGGCT is higher in “PBM E-score” value: -0.108 for the first, 0.252 for the second.

Going from GCTGCTCA to GGCAAGGA, the “PBM E-score” value rises from -0.241 to -0.0722.

Compared with CTGAGTCC, ACTATCAA is higher in “PBM E-score” value: -0.0126 for the first, 0.0295 for the second.

Going from CCGCCTCC to CGATTTTC, the “PBM E-score” value rises from 0.0265 to 0.147.

Compared with CCCGATGA, ACCGATGA is lower in “PBM E-score” value: 0.285 for the first, 0.223 for the second.

Compared with ACCGATCT, GCCGATCA is lower in “PBM E-score” value: 0.274 for the first, 0.263 for the second.

Going from AACGATAT to ACCGATAT, the “PBM E-score” value rises from -0.0547 to 0.43.

First: GCCGATGA
Second: GGCGATAC
The “PBM E-score” value of the first is higher: 0.373 for the first, 0.265 for the second.

Going from GCCGATAA to GGCGATAA, the “PBM E-score” value falls from 0.449 to 0.392.

First: CGCGATAA
Second: GTCGATAA
The “PBM E-score” value of the first is higher: 0.115 for the first, -0.0382 for the second.

Compared with CTAGATGC, GAATCGAA is higher in “PBM E-score” value: -0.224 for the first, -0.142 for the second.

First: ACAGGCTG
Second: CTTGCACA
The “PBM E-score” value of the first is lower: -0.256 for the first, -0.136 for the second.

Compared with CACGATAA, ACCGATAC is higher in “PBM E-score” value: 0.087 for the first, 0.371 for the second.

Going from GCCGATCC to TCCGATAA, the “PBM E-score” value rises from 0.258 to 0.45.

Going from CCCGATTA to GACGATAC, the “PBM E-score” value falls from 0.197 to 0.0839.

Going from TACGATAA to AACGATAC, the “PBM E-score” value falls from 0.0399 to -0.2.

Compared with TCCGATCA, CCCGATAA is higher in “PBM E-score” value: 0.221 for the first, 0.417 for the second.

First: GCCGATAC
Second: AGCGATAC
The “PBM E-score” value of the first is higher: 0.417 for the first, 0.065 for the second.

First: GTAGGGAC
Second: AGTGAGTC
The “PBM E-score” value of the first is higher: -0.0187 for the first, -0.18 for the second.

Compared with CCTCTAAG, GTTATCGA is higher in “PBM E-score” value: -0.337 for the first, 0.165 for the second.

Compared with CAGACCAG, CGAATTAA is higher in “PBM E-score” value: 0.0149 for the first, 0.0158 for the second.

Going from AGAATTAC to GGAATTAC, the “PBM E-score” value rises from 0.0991 to 0.375.

Compared with GGAATTAA, CGAATTAC is lower in “PBM E-score” value: 0.419 for the first, 0.15 for the second.

Compared with TGAATTAA, TATCTCAA is lower in “PBM E-score” value: -0.0149 for the first, -0.0851 for the second.

Compared with GCCTGGAC, AGATCCGC is higher in “PBM E-score” value: -0.0392 for the first, 0.263 for the second.

First: CTATCCGA
Second: AGATCCGA
The “PBM E-score” value of the first is lower: 0.113 for the first, 0.359 for the second.

First: GTATCCGA
Second: ATATCCAG
The “PBM E-score” value of the first is higher: 0.304 for the first, 0.0668 for the second.

First: CTATCCGC
Second: ATATCCGA
The “PBM E-score” value of the first is lower: 0.257 for the first, 0.463 for the second.

First: ATATCCCG
Second: AGATCCGG
The “PBM E-score” value of the first is lower: 0.286 for the first, 0.384 for the second.

First: ATATCCGC
Second: ATATCCGG
The “PBM E-score” value of the first is lower: 0.387 for the first, 0.452 for the second.

Going from ATATCCTC to AGGCAATG, the “PBM E-score” value falls from 0.0211 to -0.17.

First: ACTGGGGA
Second: AGTGGAAC
The “PBM E-score” value of the first is lower: -0.016 for the first, 0.0266 for the second.

First: CAGATCCC
Second: GAGTCCGC
The “PBM E-score” value of the first is lower: 0.0493 for the first, 0.249 for the second.

Going from AAGTCCAT to AAGTCCTG, the “PBM E-score” value falls from -0.00211 to -0.0784.

Going from AAGTCCGG to CAGTCCGG, the “PBM E-score” value falls from 0.47 to 0.364.

First: CAGTCCGC
Second: AAGTCCGT
The “PBM E-score” value of the first is lower: 0.0912 for the first, 0.417 for the second.

Compared with AAGTCCCT, AAGTCCGC is higher in “PBM E-score” value: -0.278 for the first, 0.427 for the second.

Going from GTTGGTTA to TTGCAAAA, the “PBM E-score” value rises from -0.0552 to -0.00902.

Compared with CCGAAGTA, GAGGCACA is lower in “PBM E-score” value: 0.365 for the first, -0.112 for the second.

Compared with ATCCGTTA, ATCCGTTG is lower in “PBM E-score” value: 0.409 for the first, 0.301 for the second.

Compared with GTCCGTTA, GTCCGTGA is lower in “PBM E-score” value: 0.444 for the first, 0.303 for the second.

First: CTCCGTTA
Second: ATCCGTTC
The “PBM E-score” value of the first is higher: 0.367 for the first, 0.233 for the second.

Compared with CGCCCGCA, GCCTGAAC is lower in “PBM E-score” value: 0.189 for the first, -0.0686 for the second.

Going from CGCAGGGC to GGGTATGA, the “PBM E-score” value rises from -0.0256 to 0.0413.
